# Test results published in the supplement of paper PMC7156485.
# Values without a mark were called inactive.
# Tested on: TDF
# Experiment: H1.0 immunofluorescence intensity relative to DMSO (% of DMSO); higher = stronger H1.0 induction, active = 120 or more
# Details: concentration: 10 µM; 24 h
# Method in brief: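 HCC1569 and TDF cells (800 per well, 384-well plates, RPMI with 10% FBS) were treated with compounds at 10 µM for 24 h at 37 °C, in triplicate. Cells were fixed in 3.7% formaldehyde and stained with a rabbit anti-H1.0 antibody, an AlexaFluor 647 secondary and DAPI; six fields per well were imaged at ×10. H1.0 nuclear intensity or cell number is expressed as percent of the plate DMSO control, taking the median of replicates. HCC1569 values were smoothed for positional effects.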
# 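Note: TDF is a line of transformed human dermal fibroblasts of mesenchymal origin.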
row,Compound,H1.0 immunofluorescence intensity
1,COc1ccc(C(=O)/C(Cc2cc(OC)c(OC)c(OC)c2)=C(\C(=O)[O-])c2ccc3c(c2)OCO3)cc1.[Na+],88.2
2,N#CC(=Cc1ccc(O)c(O)c1)C(=O)NCCc1ccccc1 [Tyrphostin AG 698],87.8
3,CC(C)COCC(CN(Cc1ccccc1)c1ccccc1)N1CCCC1.Cl (stereo not drawn) [Bepridil.HCl],93.1
4,C=C1C(=CC=C2CCCC3(C)C2CCC3C(C)C=CC(O)C2CC2)CC(O)CC1O (stereo not drawn) [Calcipotriene],91.9
5,CCN1C(=O)C=CC1=O [N-Ethylmaleimide],96.6
6,O=C(O)c1cc2cc(F)ccc2[nH]1 [5-Fluoroindole-2-carboxylic acid],102
7,C#Cc1cccc(Nc2ncnc3cc(OCCOC)c(OCCOC)cc23)c1 [Erlotinib],91.3
8,CCCCCCCCCCCCCCCC(=O)O [Hexadecanoic acid],104
9,CCC(=O)OC1(C(=O)SCF)C(C)CC2C3CC(F)C4=CC(=O)C=CC4(C)C3(F)C(O)CC21C (stereo not drawn),86.8
10,CCCCCCCCCCCCCCCCCCCC(=O)O [Eicosanoic acid],102
11,CCCOc1cc2c(cc1\C(C)=C/C=C/C(C)=C/C(=O)O)C(C)(C)CCC2(C)C,90.3
12,CC(NC(=O)C(C#N)=Cc1ccc(O)c(O)c1)c1ccccc1 (stereo not drawn) [Tyrphostin AG 527],87.7
13,Cl.NCC1OC(C23CC4CC(CC(C4)C2)C3)Cc2c1ccc(O)c2O (stereo not drawn),102
14,CN(C)CCC=C1c2ccccc2COc2ccc(CC(=O)O)cc21 [Olopatadine],90.3
15,"CCCCCC#CCC#CCC#CCC#CCCCC(=O)O [5,8,11,14-Eicosatetraynoic acid]",93.3
16,NC(C(=O)NC1C(=O)N2C(C(=O)O)=C(Cl)CSC12)c1ccccc1 (stereo not drawn) [Cefaclor],103
17,Cn1sc(=O)n(Cc2ccccc2)c1=O [GSK-3b Inhibitor I],98.3

row,Compound,H1.0 immunofluorescence intensity
1,"CCCCCCCCC=CCC=CCC=CCCCC(=O)O [5(Z), 8(Z), 11(Z)-Eicosatrienoic Acid]",98.1
2,Fc1ccc(-c2c3cccc(C(F)(F)F)c3nn2Cc2ccc(F)cc2Cl)cc1,92.3
3,CCCCCCCCCCCCCCCC(O)C(N)CO (racemic) [DL-erythro-Dihydrosphingosine],108
4,CC12CCC3c4ccc(O)cc4CCC3C1CCC2O (stereo not drawn) [beta-Estradiol],101
5,CC(C)(ON=C(C(=O)NC1C(=O)N2C(C(=O)[O-])=C(C[n+]3ccccc3)CSC12)c1csc(N)n1)C(=O)O (stereo not drawn) [Ceftazidime],90.2
6,"CCN(CC)C(=O)c1ccc(Nc2nc(OCC3CCCCC3)c3[nH]cnc3n2)cc1 [Cdk2 Inhibitor IV,                 NU6140]",98.1
7,NS(=O)(=O)c1cc2c(cc1Cl)NC=NS2(=O)=O [Chlorothiazide],95.5
8,NC(N)=NCCC[C@H](N)C(=O)O [L-Arginine],93.7
9,CCC(=O)OC1(C(=O)CCl)C(C)CC2C3CCC4=CC(=O)C=CC4(C)C3(F)C(O)CC21C (stereo not drawn) [Clobetasol Propionate],87.8
10,"Cl.Nc1c2c(nc3ccccc13)CCCC2 [9-Amino-1,2,3,4-tetrahydroacridine hydrochloride]",94.8
11,CN1c2ccccc2C(=O)N2CCc3c([nH]c4ccccc34)C21 (stereo not drawn) [Evodiamine],165 (active)
12,Cl.Clc1cccc(Cl)c1NC1=NCCN1 [Clonidine hydrochloride],94.1
13,CCCCCCCCCCCC(=O)O [Dodecanoic acid],103
14,O=C1CC(c2ccc(O)cc2)Oc2cc(OC3OC(CO)C(O)C(O)C3O)cc(O)c21 (stereo not drawn) [Narigenin-7-O-glucoside],97.8
15,CCCC1OC2CC3C4CCC5=CC(=O)C=CC5(C)C4C(O)CC3(C)C2(C(=O)CO)O1 (stereo not drawn) [Budesonide],82
16,CC(c1cc2ccccc2s1)N(O)C(N)=O (stereo not drawn) [Zileuton],94.2
